These results are taken from PubChem BioAssay (NCI).

A short description of experiment [1]: NCI Yeast Anticancer Drug Screen. Data for the rad50 strain (AID 155).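 Further: 0% = growth of vehicle-only cultures of the same strain.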 The following applies: S. cerevisiae rad50 strain growth inhibition; at 50.0 µM; hits give high values. Put shortly: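 Vehicle-treated cultures provide the reference for the growth inhibition reported for compound-exposed, repair-deficient yeast.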
Experiment [2] in a line: NCI Yeast Anticancer Drug Screen. Data for the mec2-1 strain (AID 157). To be noted: S. cerevisiae mec2-1 strain, at 50.0 µM, hits give high values. The gist of the method:
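mec2-1 yeast strain, carrying an alteration in DNA damage repair or cell cycle control, was exposed to compounds; growth inhibition was measured relative to vehicle-treated controls.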

The nature of experiment [3]: NCI Yeast Anticancer Drug Screen. Data for the sgs1 mgt1 strain (AID 161).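 Further: 0% = growth of cultures given vehicle only.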 The following applies: S. cerevisiae sgs1 mgt1 strain, at 50.0 µM, hits give high values. The gist of the method: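 Compounds are added to genetically altered yeast, and growth is compared with cultures given vehicle alone to give percent inhibition.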
Experiment [4] is described as follows: NCI Yeast Anticancer Drug Screen. Data for the cln2 rad14 strain (AID 165).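 Further: 0% = growth equal to vehicle treated cultures.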 To be noted: S. cerevisiae cln2 rad14 strain, at 50.0 µM, hits give high values. The gist of the method:
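Yeast carrying cln2 and rad14 alterations (cell cycle control and DNA damage repair) were exposed to compounds. Growth inhibition was measured against vehicle-treated controls.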

The nature of experiment [5]: NCI Yeast Anticancer Drug Screen. Data for the bub3 strain (AID 167). The following applies: S. cerevisiae bub3 mutant strain, at 50.0 µM, hits give high values. Put shortly: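 Mutant yeast screening strain plus compound; vehicle-treated cultures serve as the 0% inhibition reference.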
The nature of experiment [6]: NCI Yeast Anticancer Drug Screen. Data for the mlh1 rad18 strain (AID 175). The following applies: S. cerevisiae mlh1 rad18 strain growth inhibition; at 50.0 µM; hits give high values. The gist of the method:
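Growth inhibition of the yeast strain was measured after compound exposure and expressed relative to vehicle-treated controls. The strain carries defined defects in DNA damage repair.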

This is part of a sample that, as a whole, favours compounds with a hit. Of some 79,000 tested, about 15% had one in any assay. A number with no mark means an inactive call. Calls of active or inactive are those of the source. No stated cut-off is given here; in the data, active means growth inhibition above about 70%; inactive means the rest.

Turning to `Cc1ccccc1-n1c(=S)[nH]c2c(sc(=O)n2-c2ccccc2C)c1=O`, the growth inhibition in experiment [1] is 3.95%; in experiment [2], -7.9%; in experiment [3], 0.8%; in experiment [4] it was 17.6%; in experiment [5], 0.1%; in experiment [6], -11.4%.

Turning to `CC/C(C=O)=C\NC(=O)Nc1ccccc1`, the growth inhibition in experiment [1] is 9.35%; in experiment [2] it was -21.6%; in experiment [3], 0.8%; in experiment [4], -22.9%; in experiment [5], -26.6%; in experiment [6], 1.1%.

In the case of `C/C(CCn1[nH]c(=O)ccc1=O)=N\O`, the growth inhibition in experiment [1] is -6.55%; in experiment [2], -19.2%; in experiment [3], -5.8%; in experiment [4], -12.1%; in experiment [5], -24.6%; in experiment [6] it was -11.3%.

Regarding `Cc1cccc(NC(=O)Oc2ccc(Nc3ccccc3)cc2)c1`, the growth inhibition in experiment [1] was 6.6%; in experiment [2], 38.5%; in experiment [3], 40.2%; in experiment [4], 12.3%; in experiment [5], 62%; in experiment [6], 50.4%.

`Cc1cccc(-c2cc3cccnc3nc2NN=O)c1C`: the growth inhibition in experiment [1] is 64.8%; in experiment [2], 68%; in experiment [3], 75.7% (active); in experiment [4] it was 39.3%; in experiment [5] it was 67.1%; in experiment [6], 76.5% (active).

As to `C=C(CN(C)C)C(=O)c1ccc(C(=O)C(=C)CN(C)C)cc1`, the growth inhibition in experiment [1] is -1.4%; in experiment [2], 6.85%; in experiment [3] it was 2.2%; in experiment [4], -2.15%; in experiment [5], 0.65%; in experiment [6] it was 6.4%.

For `CN(C)c1nc(-c2ccccc2)c(Cc2ccccc2)c(=O)o1`, the growth inhibition in experiment [1] was -1.9%; in experiment [2] it was -4.15%; in experiment [3], 20.5%; in experiment [4], -4.25%; in experiment [5] it was 7.25%; in experiment [6], 7.8%.

Consider `O=C1OC2C(Cl)CC(Cl)CC2C=C1c1cccc([N+](=O)[O-])c1` (stereo unspecified), for which the growth inhibition in experiment [1] is -3.3%; in experiment [2] it was 12.2%; in experiment [3], -16.6%; in experiment [4] it was -21.9%; in experiment [5], 11.8%; in experiment [6] it was -0.4%.

For `CC(C)c1ccc(O)c(Cc2cc(C(C)C)cc(Cc3cc(C(C)C)ccc3O)c2O)c1`, the growth inhibition in experiment [1] is -14.3%; in experiment [2], -3.2%; in experiment [3] it was -10.2%; in experiment [4] it was 4.6%; in experiment [5] it was 1.1%; in experiment [6], -3.25%.

Turning to `CS1(C)=NC(=O)c2cc([N+](=O)[O-])ccc2N=1`, the growth inhibition in experiment [1] is 12.2%; in experiment [2], 19.4%; in experiment [3], 10.4%; in experiment [4], -25.2%; in experiment [5], 11.8%; in experiment [6], 12.8%.

For the compound `CC(=O)OCC1OC(n2cnc3c(N)ncnc32)C(Nc2ccc([N+](=O)[O-])cc2[N+](=O)[O-])C(OC(C)=O)C1OC(C)=O` (stereo unspecified), the growth inhibition in experiment [1] was 23.2%; in experiment [2], 4.4%; in experiment [3], 5.8%; in experiment [4] it was 17.9%; in experiment [5], 3.45%; in experiment [6], 21.8%.

As for `CN1CCN(C(=O)NC(C)(C)C)CC1`, the growth inhibition in experiment [1] is -1.45%; in experiment [2] it was -6.6%; in experiment [3] it was -8.35%; in experiment [4] it was -88.8%; in experiment [5], -1.9%; in experiment [6], -17.7%.

Turning to `Cn1c(=O)c2ncn(Cc3ccccc3)c2n(C)c1=O`, the growth inhibition in experiment [1] was 1.8%; in experiment [2], 4.4%; in experiment [3], 0.85%; in experiment [4], 0.75%; in experiment [5] it was -7.75%; in experiment [6], 13.2%.

`CN1c2ccccc2C(=O)NC12CCN(CC1COc3ccccc3O1)CC2` (stereo unspecified): the growth inhibition is 58.1% in experiment [1]; 71.4% (active) in experiment [2]; 82.4% (active) in experiment [3]; 62.9% in experiment [4]; 66.5% in experiment [5]; 66% in experiment [6].

Regarding `CC1CCC2C1(C)CCC1C2(C)CCC2(C)C3CC(C)(C)CCC3(C)CCC12C` (stereo unspecified), the growth inhibition in experiment [1] was -9.45%; in experiment [2], -35.8%; in experiment [3], -12.8%; in experiment [4], 1.6%; in experiment [5], -26.4%; in experiment [6], -11.2%.

With `C=C(C)C(=O)OCCOCCOCCOC(=O)C(=C)C`, the growth inhibition in experiment [1] is 8.4%; in experiment [2], -19.2%; in experiment [3] it was -9.75%; in experiment [4], 3%; in experiment [5] it was -7.7%; in experiment [6] it was 4.5%.

`C=CCNC(=O)CS(=O)(=O)c1ccc(C)cc1`: the growth inhibition in experiment [1] was 0.1%; in experiment [2] it was -10.3%; in experiment [3], -0.35%; in experiment [4], 15.3%; in experiment [5], 3.05%; in experiment [6] it was 10.6%.

For the compound `CC(=O)Nc1cc2cc(NS(=O)(=O)c3cc(C(F)(F)F)cc(C(F)(F)F)c3)ccc2oc1=O`, the growth inhibition is 0% in experiment [1]; -10.2% in experiment [2]; -4.9% in experiment [3]; 17.4% in experiment [4]; -9.95% in experiment [5]; 10.9% in experiment [6].

Regarding `CC(=N\N)/C(C)=N/N=C(C)/C(C)=N/N=C(C)/C(C)=N/N=C(C)/C(C)=N/N`, the growth inhibition is 11.7% in experiment [1]; -7.8% in experiment [2]; 4.9% in experiment [3]; 13.7% in experiment [4]; -8.35% in experiment [5]; -14.4% in experiment [6].

For `Cc1ccc(N2C(=O)/C(=C3\Sc4c(nc(C)n(C)c4=O)N3c3ccccc3)SC2=S)cc1`, the growth inhibition in experiment [1] is -20.9%; in experiment [2] it was -31.4%; in experiment [3], -7.3%; in experiment [4] it was -58.5%; in experiment [5], -32.5%; in experiment [6], -26.8%.

With `CS(=O)(=O)CC(=O)c1ccc(O)cc1O`, the growth inhibition is 4.55% in experiment [1]; 3.55% in experiment [2]; -0.6% in experiment [3]; -43.2% in experiment [4]; -13.1% in experiment [5]; -7% in experiment [6].
